bovine MsrA act = activators of bovine methionine sulfoxide reductase A; 0.3% of 360,000 active; purified bovine MsrA, absorbance read-out; activation, % at 10.6 µM; AID 602163; in the data active = activation above about 7.5%;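 note: 0% = vehicle and 100% = reference activator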
EBNA-1 inhibitor = blocks EBNA-1 binding to DNA; EBNA-1 DNA binding, fluorescence polarization; inhibition, % at 14.8 µM; AID 1950; 0.34% of 300,000 active; in the data active = inhibition above about 28%
ZTA counter = ZTA (EBV) inhibition in EBNA-1 counter-screen. inhibition, % at 11 µM. AID 2234. P03206. ZTA-DNA binding, fluorescence polarization. 0.15% of 320,000 active; in the data active = inhibition above about 33%
PP5 inh = blocks human protein phosphatase 5 activity; P53041; purified PP5c, OMFP substrate fluorescence; inhibition, % at 6.7 µM; 0.18% of 320,000 active; AID 1987;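 active = inhibition above the campaign's mean inhibition across all tested compounds plus 3 SD, cut at about 9.5% in these data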;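 note: 0% = DMSO only and 100% = 100 µM cantharidin control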
Target sequence (P53041 whole entry, looked up): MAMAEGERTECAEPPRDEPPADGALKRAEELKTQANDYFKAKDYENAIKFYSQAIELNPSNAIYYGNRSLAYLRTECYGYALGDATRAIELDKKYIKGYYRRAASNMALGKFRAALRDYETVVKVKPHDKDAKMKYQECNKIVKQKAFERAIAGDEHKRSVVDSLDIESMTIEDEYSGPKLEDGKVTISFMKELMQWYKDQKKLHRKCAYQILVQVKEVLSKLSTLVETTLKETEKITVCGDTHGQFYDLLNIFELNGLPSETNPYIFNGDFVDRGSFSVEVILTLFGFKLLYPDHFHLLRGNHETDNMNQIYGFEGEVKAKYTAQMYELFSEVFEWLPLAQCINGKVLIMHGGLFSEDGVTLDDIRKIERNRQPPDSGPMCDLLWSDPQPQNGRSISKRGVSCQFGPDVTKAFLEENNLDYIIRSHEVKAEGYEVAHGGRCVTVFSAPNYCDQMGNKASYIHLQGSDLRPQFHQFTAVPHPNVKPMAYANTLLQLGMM
PP1 inh = counter-screen for PP5 inhibitors: inhibitors of human PP1-alpha | P62136 | purified PP1alpha, OMFP fluorescence | inhibition, % at 6.7 µM | 0.9% of 320,000 active | AID 2235;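 active = inhibition above the mean inhibition of all tested compounds plus 3 SD, computed separately for each screening campaign, cut at about 15% in these data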
MsrA inhibitor = inhibits bovine methionine sulfoxide reductase A | 0.75% of 360,000 active | purified bovine MsrA, absorbance read-out | AID 651718 | inhibition, % at 15.5 µM;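 note: 0% = vehicle wells with enzyme and 100% = reference inhibitor wells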
MsrA conf = bovine MsrA inhibition, confirmed. shares compounds with MsrA inhibitor. purified bovine MsrA, absorbance read-out. inhibition, % at 15.5 µM. 41% of 2,300 active. AID 651822;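 note: coupled to thioredoxin reductase with NADPH and selenocystamine and DMSO as substrate; 0% = vehicle only and 100% = full effect of reference inhibitor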
* marks the source's active call; other numbers are inactive results. Compounds with a hit are over-represented: about 2.3% of the library has one in this group of screens. Cut-off read from the data, not from the text of the source, unless noted: active = inhibition above about 4.5%; inactive = the rest.

COc1cc(/C=N/NC(=O)c2cn(-c3cccc(C)n3)cn2)ccc1O was read as bovine MsrA act -5.6, EBNA-1 inhibitor 7.3, ZTA counter -4.8, PP5 inh 0.8, PP1 inh 1.5, MsrA inhibitor 4.7* and MsrA conf 4.4.
`C[C@@H]1CN([C@H](C)CO)C(=O)c2c(c3ccccc3n2C)-c2ccccc2CO[C@H]1CN(C)C(=O)Nc1ccccc1` gave bovine MsrA act 0.3 and MsrA inhibitor -1.8.
`COc1ccc(-n2nc([N+](=O)[O-])c(=NCCCN3CCCC3=O)n2O)cc1` gave bovine MsrA act -1.5, EBNA-1 inhibitor -6.3, ZTA counter -11.5, PP5 inh 0.9, PP1 inh 3.2, MsrA inhibitor 4.8* and MsrA conf 0.1.
For CCOc1ccc(C2=CS/C(=C(\C#N)c3nnc4n3CCCCC4)N2CC)cc1 the results were bovine MsrA act -3.8, EBNA-1 inhibitor -5.1, ZTA counter -11.1, PP5 inh 0.7, PP1 inh 2.5 and MsrA inhibitor 3.0.
CC(C)C(=O)Nc1cc2c3c(c1)CCN3C(=O)CC2 was read as bovine MsrA act 2.6, EBNA-1 inhibitor -2.3, ZTA counter -7.2, PP5 inh 1.3, PP1 inh -4.0 and MsrA inhibitor -0.2.
Screening CC(=O)c1ccc(N2CCN(C(=O)CCCc3nc4ccccc4s3)CC2)cc1 returned bovine MsrA act -9.6, EBNA-1 inhibitor -4.6, ZTA counter -5.0, PP5 inh 2.5, PP1 inh -3.0, MsrA inhibitor 5.7* and MsrA conf 2.6.
CCCS(=O)(=O)N1CCCC(C(=O)Nc2ccc3c(c2)CCC3)C1 (configuration not stated) was read as bovine MsrA act 1.4, EBNA-1 inhibitor -1.2, ZTA counter 1.0, PP5 inh -1.5, PP1 inh 1.7 and MsrA inhibitor -0.4.
For COC(=O)[C@]12C[C@H](CC(=O)NCCC(C)C)C(=O)N(Cc3ccc4c(c3)OCO4)C1=C[C@H](COCc1ccccc1)O[C@@H]2C the results were MsrA inhibitor 0.2.
COc1ccccc1C1Nc2ccccc2NC2=C1C(=O)CC(C)(C)C2 (configuration not stated) was read as bovine MsrA act -4.4, EBNA-1 inhibitor 6.5, ZTA counter -5.2, PP5 inh 0.1, PP1 inh -1.3, MsrA inhibitor 5.4* and MsrA conf 3.6.
O=C(O)COc1ccccc1/C=N/Nc1ccc(S(=O)(=O)N2CCOCC2)cc1[N+](=O)[O-] was read as bovine MsrA act -5.4, EBNA-1 inhibitor -1.9, ZTA counter 6.9, PP5 inh -0.8, PP1 inh -0.1, MsrA inhibitor 4.9* and MsrA conf 4.5.
`CS(=O)(=O)c1ccc2nc(NC(=O)c3ccc(=O)[nH]c3)sc2c1` gave bovine MsrA act -18.8, EBNA-1 inhibitor -6.3, ZTA counter 20.6, PP5 inh 0.3, PP1 inh 1.4, MsrA inhibitor 6.3* and MsrA conf 6.0*.
Screening Cc1ccc(C(C)C)cc1OCC(=O)Nc1nnc(C2CC2)s1 returned bovine MsrA act -2.6 and MsrA inhibitor 0.5.
Screening CCCOc1cc(N)ccc1C(=O)OCCN(CC)CC returned bovine MsrA act -0.9, EBNA-1 inhibitor 4.4, ZTA counter 8.1, PP5 inh -2.3, PP1 inh 1.3 and MsrA inhibitor -1.2.
For CC1(C)CC(=O)C=C(Nc2ccc(C(=O)O)cc2)C1 the results were bovine MsrA act -3.7, EBNA-1 inhibitor 10.6, ZTA counter -7.4, PP5 inh 0.6, PP1 inh -1.3, MsrA inhibitor 7.0* and MsrA conf 3.3.
`O=C(COC(=O)c1ccc([N+](=O)[O-])s1)Nc1ccc(Cl)cn1` gave bovine MsrA act 6.9, EBNA-1 inhibitor -6.6, ZTA counter 7.3, PP5 inh -1.2, PP1 inh 0.9 and MsrA inhibitor 1.4.
CC(C)C[C@@H]1COc2cccc(N3CCCC3)c2S(=O)(=O)N1 was read as MsrA inhibitor 3.4.
Screening COc1cccc(Nc2nc3ccccc3n3nnnc23)c1 returned bovine MsrA act -2.3, EBNA-1 inhibitor -0.2, ZTA counter -0.9, PP5 inh 3.8, PP1 inh 1.7, MsrA inhibitor 8.8* and MsrA conf 7.9*.
Screening Cc1cc(C)n(C(=O)c2cc3sccc3[nH]2)n1 returned bovine MsrA act -2.3, EBNA-1 inhibitor -9.1, ZTA counter -4.4, PP5 inh 0.6, PP1 inh 0.3, MsrA inhibitor 4.7* and MsrA conf 4.5.
`Cc1ccc(NC(=O)c2cc3c(=O)oc4ccc(C)cc4c3s2)nc1` gave EBNA-1 inhibitor 2.6, ZTA counter 11.9, PP5 inh -1.0 and PP1 inh 3.0.
For Cc1ccsc1/C=N/Nc1nc2ccccc2[nH]1 the results were bovine MsrA act -5.5, MsrA inhibitor 4.8* and MsrA conf 2.7.
Screening CCCN(CCC)S(=O)(=O)c1cc2c3c(c1)CCN3C(=O)CC2 returned bovine MsrA act -5.3, EBNA-1 inhibitor -1.9, ZTA counter -11.0, PP5 inh 0.6, PP1 inh -1.9 and MsrA inhibitor -0.4.
Screening O=C(O)CC1S/C(=N/N=C/c2ccc(-c3ccc(Cl)c([N+](=O)[O-])c3)o2)NC1=O (configuration not stated) returned bovine MsrA act -5.2, EBNA-1 inhibitor -2.7, ZTA counter 11.2, PP5 inh -1.0, PP1 inh -0.7, MsrA inhibitor 5.4* and MsrA conf 4.5.
C#CCOCCOCCOCCNc1nc(N2CCN(C(=O)[C@H](CCCCN)n3cc(CC(C)O)nn3)CC2)nc(N2CCN(C(=O)[C@H](Cc3ccc(O)cc3)n3cc(CCO)nn3)CC2)n1 (some centres not stated) was read as bovine MsrA act -3.0 and MsrA inhibitor -1.1.
For Nc1ccc(-c2nc3ccc(N)cc3[nH]2)cc1 the results were bovine MsrA act -3.2, EBNA-1 inhibitor 5.6, ZTA counter -4.5, PP5 inh -1.1, PP1 inh -1.7, MsrA inhibitor 5.5* and MsrA conf 4.0.
O=C(O)c1ccc2c(=O)n3c(nc2c1)/C(=C/c1ccc(F)cc1)CC3 was read as bovine MsrA act -1.6, EBNA-1 inhibitor -7.4, ZTA counter 11.1, PP5 inh 0.8, PP1 inh -8.6, MsrA inhibitor 5.5* and MsrA conf 4.4.
Screening COc1cccc(N2CCN(C(=O)c3ccc(=O)oc3)CC2C)c1 (configuration not stated) returned bovine MsrA act -7.7, EBNA-1 inhibitor 2.7, ZTA counter 2.9, PP5 inh -3.0, PP1 inh -3.7, MsrA inhibitor 4.9* and MsrA conf 3.9.
COc1cc(/C=N/NC(=O)c2ccc3c(c2)OCCO3)cc(Cl)c1O was read as bovine MsrA act -9.5, EBNA-1 inhibitor -1.8, ZTA counter -5.1, PP5 inh 1.4, PP1 inh -2.7, MsrA inhibitor 6.0* and MsrA conf 5.0*.
Screening Cc1ccc(-n2nnc3c(=O)n(CC(=O)c4ccccc4)cnc32)cc1 returned bovine MsrA act -2.6, EBNA-1 inhibitor 21.8, ZTA counter -1.1, PP5 inh 0.8, PP1 inh -1.6 and MsrA inhibitor -0.3.

Screening data from PubChem.
